Assay outcomes as filed in PubChem BioAssay.
Shown are actives, neighbours in structure and some others; about 4.6% of the full set was active somewhere.
SKKanGAS inh: blocks kanamycin growth of S. pyogenes SKKanGAS strain. inhibition, % at 7.5 µM. AID 1662. BacTiter-Glo, 6 h. 1.3% of 300,000 active;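 active = mean replicate score, as percent of positive control median, at least 50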;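 also: strain carries kanamycin resistance gene driven by streptokinase promoter and grows in 40 µg/ml kanamycin; loss of luminescence reflects streptokinase promoter inhibition or plain growth inhibition; 0% = median of DMSO wells and 100% = positive control at its reference dose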
tim23-1 inh: growth inhibitors of tim23-1 mutant yeast | 1.3% of 330,000 active | S. cerevisiae tim23-1 growth, BacTiter-Glo luminescence, 24 h | inhibition, % at 20 µM;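 active = growth inhibition of the mutant yeast at or above 50%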;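 also: temperature-sensitive mutant grown at 25 °C; plate controls were DMSO-treated mutant yeast for no effect and medium wells lacking yeast for full effect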
NALP3 yeast inh: NALP3 inhibition in yeast; Yeast reconstituted NLRP3/ASC/caspase-1, beta-gal luminescence, 24 h; inhibition, % at 10 µM; 0.39% of 330,000 active;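 active = inhibition of 50% or more; inactive = inhibition below 50%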;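 also: plate controls were induced DMSO wells for no effect and uninduced yeast grown without galactose for full effect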
TIM10 inh: growth inhibitors of TIM10 yeast strain | S. cerevisiae TIM10 strain growth, BacTiter-Glo luminescence, 24 h | AID 463195 | 1.4% of 330,000 active | inhibition, % at 10 µM;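 active = inhibition of 40% or more at the single tested concentration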;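 also: wild-type TIM10 isogenic control strain grown at permissive 25 °C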
tim10-1 inh: growth inhibitors of tim10-1 mutant yeast. AID 463190. S. cerevisiae tim10-1 ts strain growth, BacTiter-Glo, 24 h. 2.2% of 330,000 active. inhibition, % at 20 µM;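 active = inhibition of at least 40%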;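 also: mutant grown at 25 °C; 0% = DMSO wells with yeast and 100% = wells holding no yeast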
tim10-1 conf: tim10-1 yeast growth inhibition, confirmed | shares compounds with tim10-1 inh | S. cerevisiae tim10-1 ts strain growth, BacTiter-Glo, 24 h | inhibition, % at 20 µM | 56% of 7,400 active;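 active = inhibition of yeast growth at or above a set limit in either of two repeat tests at 20 µM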;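 also: tim10-1 mutant grown at permissive 25 °C to find synthetic lethal compounds; 0% = DMSO yeast wells and 100% = medium wells without yeast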
An asterisk follows results filed as active; x = not tested or not shown.

SMILES | SKKanGAS inh | tim23-1 inh | NALP3 yeast inh | TIM10 inh | tim10-1 inh | tim10-1 conf
Cc1ccc(-c2nc(-c3ccccn3)no2)cc1Cl | 15 | 44 | 16 | 24 | 40* | 15
COc1cc(/C=N/NC(=O)NC23CC4CC(CC(C4)C2)C3)ccc1O | 0 | 50 | -2 | 18 | 51* | 14
COc1ccc(S(=O)(=O)n2nc(OC(=O)c3cccs3)cc2NC(=O)c2cccs2)cc1 | -3 | 8 | 18 | -5 | 45* | 30*
COc1ccc(C(=O)N/N=C(\N)c2cc3ccccc3oc2=O)cc1 | -3 | 4 | -15 | -14 | 10 | x
Cc1cc(C)n(-c2nc(NCCCO)c3c4c(sc3n2)CCCC4)n1 | 55* | 39 | 23 | 27 | 50* | 27
CCN(CC)S(=O)(=O)c1ccc(NC(=O)CO/N=C(\N)c2ccccc2)cc1 | -7 | 13 | -2 | 2 | 14 | x
CN1CCN(C(=S)NC(=O)/C=C/c2cccc3ccccc23)CC1 | -9 | 19 | -2 | 18 | 51* | 9
N#Cc1ccsc1NC(=O)C1=COCCO1 | x | 2 | 0 | 8 | 5 | x
CC(=O)Nc1ccc(NC(=O)COC(=O)C2CCCCC2)cc1 | x | 1 | -11 | 0 | 5 | x
CCCCc1ccc(NC(=S)N2CCN(C(=O)c3ccco3)CC2)cc1 | -3 | 36 | 17 | 25 | 43* | 24
COc1ccc(C(=O)/C=C/C(=O)N(Cc2ccccc2)C(C(=O)NC2CCCCC2)c2ccncc2)c(O)c1 (configuration not stated) | -3 | 34 | -2 | 23 | 18 | x
Cc1c(C(=O)NCCCN2CCCC2=O)oc2ccc(S(=O)(=O)N3CCOCC3)cc12 | x | 10 | 15 | -5 | 2 | x
CCN(CC)C(=O)c1[nH]cnc1C(=O)Nc1ccc(C)cc1 | x | 15 | 12 | -1 | 10 | x
FC(F)(F)c1cc(N2CCNCC2)c2ccccc2n1 | -2 | -2 | 4 | -7 | 0 | x
Cc1ccc(OCCNC(=O)c2cccc(S(=O)(=O)N3CCN(C)CC3)c2)cc1 | x | -8 | 14 | 1 | -4 | x
CCc1ccc(N2C(=O)CC(N3CCC(C(=O)OC)CC3)C2=O)cc1 (configuration not stated) | -1 | 22 | 15 | 11 | 43* | 42*
CCCCOC(=O)CCn1c(=S)oc2ccccc21 | 1 | 25 | 22 | 10 | 11 | x
O=C(COC(=O)c1ncc(Cl)c(Cl)c1Cl)NC1CCCCCC1 | 10 | 30 | -1 | 11 | 43* | 19
CCCCNC(=S)Nc1ccccc1Cc1ccccc1 | 5 | 8 | 7 | 23 | 41* | 24
CCCC(=O)Nc1ccc(NC(=O)C23CC4CC(CC(C4)C2)C3)cn1 | -1 | 40 | 16 | 30 | 44* | 33*
Cc1ccc(S(=O)(=O)NCc2ccc(C(=O)N3CCc4ccccc4C3)cc2)cc1 | 4 | 38 | 11 | 28 | 47* | 28
CCCCS(=O)(=O)N1CCCC(C(=O)Nc2ccc3c(c2)CCC3)C1 (configuration not stated) | -14 | -2 | 19 | 6 | 0 | x
CCCCCCCCCCOC(=O)Cn1c(COc2ccccc2C)[n+](C)c2ccccc21 | 83* | -18 | 30 | 25 | 70* | -63
COc1ccc(Cl)cc1NC(=O)CCNS(=O)(=O)c1cccc2nonc12 | 2 | -1 | 20 | -6 | -8 | x
Cc1onc(-c2ccccc2)c1C(=O)Nc1sc2c(c1C(N)=O)CCC2 | -3 | 23 | -4 | 13 | 47* | 28
SMILES | SKKanGAS inh | tim23-1 inh | NALP3 yeast inh | TIM10 inh | tim10-1 inh | tim10-1 conf
Cc1cc(C)cc(N(CC(=O)NC2CCCC2)C(=O)CNC(=O)c2cccs2)c1 | 2 | 7 | 2 | 11 | -2 | x
c1ccc(CSc2cc3ccccc3[nH]2)cc1 | -3 | 37 | 20 | 19 | 11 | x
Cc1nn(CC(=O)N2CCCCCC2)c(=O)c2cc3occc3n12 | -5 | 11 | 11 | -12 | 13 | x
CC(C)(C)OC(=O)CNC(=O)c1nc[nH]c1C(=O)N1CCc2ccccc2C1 | 1 | 6 | 24 | 1 | 4 | x
c1ccn2cc(C34CC5CC(CC(C5)C3)C4)nc2c1 | -11 | 49 | 0 | 36 | 53* | 39*
CNC(=S)N1N=C(c2cccs2)CC1c1ccc(F)cc1 (configuration not stated) | 0 | 35 | -11 | 13 | 43* | 18
COc1cc2c(cc1OC)CN(c1ccc([N+](=O)[O-])cc1C#N)CC2 | 11 | 23 | 5 | 7 | 3 | x
